Reference: the supplement of paper PMC11732987, “Enantioselective OTUD7B fragment discovery through chemoproteomics screening and high-throughput optimisation” (Communications Chemistry, 2025)

Each compound was assayed against T1, FAM105A (UniProt Q9NUU6) (assay: log2 ratio of Biotin-Ahx-Ub-VS probe labelling (fragment/DMSO); higher = less target engagement (more negative = stronger competition), active = hit call of the paper (q ≤ 0.05, log2 ratio ≤ -1)). Conditions: compound concentration: 200 uM; treatment time: 3 h.
T1 sequence (whole entry): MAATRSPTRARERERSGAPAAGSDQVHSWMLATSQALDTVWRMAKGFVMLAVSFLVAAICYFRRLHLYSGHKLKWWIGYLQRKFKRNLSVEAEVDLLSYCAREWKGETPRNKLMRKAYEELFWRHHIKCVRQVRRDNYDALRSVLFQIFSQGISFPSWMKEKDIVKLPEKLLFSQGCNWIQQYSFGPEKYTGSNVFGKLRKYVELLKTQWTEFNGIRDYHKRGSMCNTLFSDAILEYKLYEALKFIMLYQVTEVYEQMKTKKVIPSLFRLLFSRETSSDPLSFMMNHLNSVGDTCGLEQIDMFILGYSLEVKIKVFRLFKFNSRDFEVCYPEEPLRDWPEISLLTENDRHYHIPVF
Procedure, shortened: (§1)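 The table lists average log2 ratios of fragment over vehicle, from an unpaired t-test on global-median-normalised Spectronaut label-free quantities. Proteins with ≥2 unique peptides were used. Samples were HEK293T lysate (495 µg) treated in triplicate with fragment at 200 µM or vehicle for 3 h, then with Biotin-Ahx-Ub-VS (0.5 µM final) for 1 h, with labelled DUBs NeutrAvidin-enriched and run by diaPASEF LC-MS/MS.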

log2 ratio of Biotin-Ahx-Ub-VS probe labelling, inactive:
Cl.Cn1cnc2cc(CNC(=O)CCl)ccc21 -0.318
N#Cc1ccc(CNC(=O)CCl)cc1 -0.00692
Cc1nc(CN2CCCN(C(=O)CCl)CC2)no1.Cl -0.14
Cc1ccc(C)c(NC(=O)CCl)c1 -0.0979
Cc1cc(CC(C)NC(=O)CCl)n[nH]1 (stereo not given) 0.19
O=C(CCl)N1CCCN(C(=O)c2ccc(Cl)cc2)CC1 0.113
Cl.O=C(CCl)NCCN1CCc2ccccc21 0.43
CC1(NC(=O)CCl)CCS(=O)(=O)C1 (stereo not given) 0.0573
N#Cc1ccc(Cl)cc1NC(=O)CCl -0.217
O=C(CCl)N1CCCC1c1ccsc1 (stereo not given) 0.313
O=C(CCl)NCc1ccc(N2CCOCC2)nc1 0.479
O=C(CCl)NCc1cccc(F)c1 0.303
COc1ccccc1C(C)NC(=O)CCl (stereo not given) -0.0799
COc1ccc(Cl)cc1NC(=O)CCl -0.287
O=C(CCl)N1CCC(c2nc3ccccc3o2)CC1 0.258

Each compound was assayed against OTUB1 (UniProt Q96FW1) in the same assay as above. Conditions: compound concentration: 200 uM; treatment time: 3 h.
Procedure, shortened: as §1

OTUB1, sequence (Q96FW1 whole entry): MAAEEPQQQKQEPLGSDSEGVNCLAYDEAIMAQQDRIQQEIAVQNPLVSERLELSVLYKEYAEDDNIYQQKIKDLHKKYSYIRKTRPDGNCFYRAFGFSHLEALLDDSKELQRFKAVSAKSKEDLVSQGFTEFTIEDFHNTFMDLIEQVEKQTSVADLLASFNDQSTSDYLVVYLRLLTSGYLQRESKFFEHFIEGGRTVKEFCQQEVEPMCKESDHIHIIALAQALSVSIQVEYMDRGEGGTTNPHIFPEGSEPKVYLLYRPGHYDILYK

log2 ratio of Biotin-Ahx-Ub-VS probe labelling, inactive:
Cl.O=C(CCl)N1CCC(n2nc3ccccc3n2)CC1 -0.67
Cc1cccc(C)c1NC(=O)CCl -0.261
CCN(C(=O)CCl)C1CCS(=O)(=O)C1 (stereo not given) -0.59
Cl.O=C(CCl)N[C@H]1C[C@@H](n2cccn2)C1 -0.581
Cc1ccc2nnc(CNC(=O)CCl)n2c1 0.0976
O=C(CCl)Nc1ccc(N2CCCC2=O)cc1 -0.351
Cl.O=C(CCl)NCc1ccnc(Oc2ccccc2F)c1 -0.232
O=C(CCl)N1CCC(S(=O)(=O)c2ccc(F)cc2)CC1 0.147
Cl.O=C(CCl)N1CCn2ncc(O)c2C1 -0.64
Cc1cccc(NC(=O)CCl)c1C 0.0184
CCN(C(=O)CCl)C1CCCCC1 0.0443
O=C(CCl)NC1(c2ccc3c(c2)OCCO3)CCCC1 -0.359
O=C(CCl)N1CCN(C(=O)Nc2ccccc2)CC1 0.155
O=C(CCl)NC(Cn1ccccc1=O)c1ccccc1 (stereo not given) -0.3
CC1CCc2onc(CNC(=O)CCl)c2C1 (stereo not given) 0.048
O=C(CCl)N1CCCCCC1c1ncon1 (stereo not given) 0.099
Cc1cccc(N(CCC#N)C(=O)CCl)c1C 0.00102
O=C(CCl)Nc1ccccc1C(F)(F)F -0.144
Cc1ccccc1OCC(=O)N1CCN(C(=O)CCl)CC1 -0.249
CN(C)C(=O)c1ccc(CNC(=O)CCl)cc1 -0.0918
Cl.Cn1cnc2cc(CNC(=O)CCl)ccc21 0.0608
N#Cc1ccc(CNC(=O)CCl)cc1 -0.0861
Cc1nc(CN2CCCN(C(=O)CCl)CC2)no1.Cl 0.0104
Cc1ccc(C)c(NC(=O)CCl)c1 -0.23
Cc1cc(CC(C)NC(=O)CCl)n[nH]1 (stereo not given) 0.11
O=C(CCl)N1CCCN(C(=O)c2ccc(Cl)cc2)CC1 -0.428
Cl.O=C(CCl)NCCN1CCc2ccccc21 0.169
CC1(NC(=O)CCl)CCS(=O)(=O)C1 (stereo not given) -0.246
N#Cc1ccc(Cl)cc1NC(=O)CCl -0.265
O=C(CCl)N1CCCC1c1ccsc1 (stereo not given) -0.142
O=C(CCl)NCc1ccc(N2CCOCC2)nc1 0.0139
O=C(CCl)NCc1cccc(F)c1 -0.181
COc1ccccc1C(C)NC(=O)CCl (stereo not given) -0.298
COc1ccc(Cl)cc1NC(=O)CCl -0.497
O=C(CCl)N1CCC(c2nc3ccccc3o2)CC1 0.109
